This is an account of results in PubChem BioAssay AID624415 (National Center for Advancing Translational Sciences (NCATS), 2012).

About 60 (0.02%) of roughly 390,000 compounds were called active. Cut-off read from the data, not from the text of the source: active = activity change below about -50%; inconclusive = between about -30% and that limit; inactive = weaker than that. Only a selection was taken, and actives are over-represented in it overall.
% is set by controls: 0 for no effect and ±100 for the full control effect.

Mucolipin-1 (Homo sapiens), sequence (Q9GZU1 whole entry, looked up, the tested form may be a part): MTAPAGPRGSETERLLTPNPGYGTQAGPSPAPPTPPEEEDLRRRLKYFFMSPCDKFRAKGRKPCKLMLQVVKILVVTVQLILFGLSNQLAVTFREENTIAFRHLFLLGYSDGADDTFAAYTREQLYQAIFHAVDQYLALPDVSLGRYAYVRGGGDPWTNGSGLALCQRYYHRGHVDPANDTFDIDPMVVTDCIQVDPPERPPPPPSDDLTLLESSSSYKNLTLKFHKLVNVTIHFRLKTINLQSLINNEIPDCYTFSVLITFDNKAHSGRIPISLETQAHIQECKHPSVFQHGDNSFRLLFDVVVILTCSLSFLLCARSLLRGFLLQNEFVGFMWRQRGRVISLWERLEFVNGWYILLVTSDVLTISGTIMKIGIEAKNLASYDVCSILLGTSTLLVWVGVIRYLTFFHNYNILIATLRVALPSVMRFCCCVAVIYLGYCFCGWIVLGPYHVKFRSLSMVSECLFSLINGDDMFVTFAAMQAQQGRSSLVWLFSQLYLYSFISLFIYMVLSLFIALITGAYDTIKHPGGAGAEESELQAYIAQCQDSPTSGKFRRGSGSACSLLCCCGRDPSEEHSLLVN

The target of the experiment is Mucolipin-1 (Homo sapiens) (UniProt Q9GZU1). The experiment is described as follows: qHTS for Inhibitors of the Human Mucolipin Transient Receptor Potential 1 (TRPML1). The note with it: TRPML1-inducible cells, Ca2+ dye fluorescence, FDSS; hits give low values; inhibition of EC80 agonist-evoked calcium signal. From the text:
Mutations of human Mucolipin transient receptor potential 1 (TRPML1) cause type IV mucolipidosis (ML4), a devastating neurodegenerative disease in young children. […] Currently, there is no treatment for ML4. […] Under physiological conditions, TRPMLs regulate membrane trafficking by transducing information about PI(3,5)P2 levels into changes in juxtaorganellar Ca2+, thereby triggering membrane fusion/fission events in the late endocytic pathways (endolysosomal trafficking). In addition, TRPML1 mediates release of Fe2+ from late endosomes and lysosomes, which is essential for cellular iron metabolism. Thus, impaired ion (Ca2+ and Fe2+) homeostasis underlies lysosomal dysfunction and ML4 phenotypes. In ML4 cells, the problem is twofold. First, defective Ca2+-dependent membrane trafficking due to TRPML1-deficiency causes accumulation of lipids and other bio-materials in the lysosome. The second strike comes from the lysosomal iron overload (due to impairment of TRPML1's Fe2+ conductivity), which converts the accumulated materials into the nondegradable (resistant to lysosomal degradation) lipofuscin (also called aging pigment) in the lysosome. Lipofuscin accumulation dramatically compromises the functions of lysosomes.
Niemann-Pick type C (NPC) disease is another lysosome storage disease (LSD) with severe neurodegeneration during the childhood. Currently, there is no cure for NPC. […] Thus, TRPML1 is likely to be an essential regulator of lysosome ion homeostasis. We specifically hypothesize that stimulating TRPML1's Fe2+/Ca2+ channel activity in the lysosome using synthetic agonists can alleviate neurodegeneration associated with ML4 or NPC.
To this end, a high throughput screen was developed in a miniaturized format to screen against the Molecular Libraries Small Molecule Repository (MLSMR) to find small molecules that act either as inhibitors or agonist against the TRPML1 channel.
NIH Chemical Genomics Center [NCGC]
NIH Molecular Libraries Probe Centers Network [MLPCN]
Assay Submitter (PI): Haoxing Xu, University of Michigan Ann Arbor
TRPML1-DL cells are dissociated from flasks, counted and, brought up to a density of 500,000 cells per mL of media containing a 1X Tet inducer. Using a Multidrop Combi, 3 uL of this cell solution is dispensed to each well of a 1536 TC treated, black, clear bottom hi base plate for a final cell density of 1,500 cells per well. The assay plates are incubated overnight (approximately 16 hours) at 37 degrees C and 5% CO2. Using a Multidrop Combi, 2 uL of ABD Ca8 no wash dye plus quencher is added to each well. The assay plates incubate at room temperature in the dark for 45-90 minutes. The assay plate is read on the FDSS using the following protocol: 10 second baseline read, 23 nL of compounds and controls are added using 1536 pintool, agonist read for 110 seconds, 1 uL EC80 addition (4 uM final 54-4 diluted in media), antagonist read for 110 seconds.
For orientation: In qHTS, concentration-response curves come from the screen itself.
As to `Cc1cc(NC(=O)c2ccc(-c3ccc(Cl)cc3)o2)cc(-c2nc3ncccc3o2)c1O`, the activity change, negative = inhibition is -5.56% (inactive).

Turning to `COc1ccc(C2/C=C\CN(C(=O)c3ccc(C)cc3)C(Cc3ccccc3)C(=O)N2Cc2ccc(F)cc2)cc1` (centres undefined), the activity change, negative = inhibition is -1.58% (inactive). Under `O=C(NCCC1=CCCCC1)c1ccc2c(c1)N(Cc1ccccc1F)C(=O)c1ccccc1S2(=O)=O` stands 3.43% (inactive). Under `CCCOc1ccc(C(=O)Nc2ccc3oc(-c4cccc(Cl)c4Cl)nc3c2)cc1` stands -2.03% (inactive); under `CCOc1ccc(CCNC(=O)c2cc3c(=O)n(C)c4ccccc4c3n2C)cc1`, -10.6% (inactive). Under `CCOc1ccc(S(=O)(=O)Nc2ccc3oc4c(c3c2)CC(C)CC4)cc1` (centres undefined) stands 2.72% (inactive); under `CSc1nc(=O)c2c(n1C)NC(=O)CC2c1ccccc1OC(C)C` (centres undefined), -8.74% (inactive); under `CCc1nn(CC(=O)N2CCN(c3cccc(C(F)(F)F)c3)CC2)c(=O)c2cc3occc3n12`, 2.52% (inactive).

Turning to `CCc1ccc(CNC(=O)c2ccc(CS(=O)c3ccc(Br)cc3)o2)cc1` (centres undefined), the activity change, negative = inhibition is 34.7% (inactive). Under `CC(=O)Nc1ccc(NC(=O)c2cc3sccc3n2Cc2ccc(F)cc2)cc1` stands 8.5% (inactive).

For `CCOC(=O)CSC1=Nc2ccccc2C2=NC(CCC(=O)NCc3ccc(F)cc3)C(=O)N12` (centres undefined), the activity change, negative = inhibition is -10.5% (inactive). Under `O=C(Nc1ccc(Br)cc1)c1cc2nc(-c3ccccc3)cc(-c3ccccc3)n2n1` stands 63.6% (inactive); under `CCOC(=O)C1CCCN(Cc2nc(N)nc(Nc3ccc(C)cc3)n2)C1` (centres undefined), -0.383% (inactive). In the case of `Cc1ccc(CNC(=O)C2(C(F)(F)F)C/C(=C\CCO)CCCO2)o1` (centres undefined), the activity change, negative = inhibition is -4.32% (inactive). Under `CCN(CC)c1nn2c(=O)c(C(=O)NCCc3ccccc3)cnc2s1` stands 26.2% (inactive). Regarding `Cc1cccc(C(=O)Nc2ccc(-c3nc4ncccc4o3)cc2C)c1`, the activity change, negative = inhibition is -6.3% (inactive). On to `Cc1ccc(Nc2nc(N)nc(CN3CCN(Cc4ccccc4)CC3)n2)cc1Cl`, for which the activity change, negative = inhibition is -62.2% (active). Under `O=C(Nc1nc2c(s1)CCCC2)c1ccccc1F` stands 7.29% (inactive). Under `COc1ccc(Cl)cc1NC(=O)Cn1c(=O)c2ccccc2n2nncc12` stands 11.3% (inactive).

In the case of `CCC(=O)N1CCc2cc(Br)cc(S(=O)(=O)CCC(=O)N3CCN(c4ccc(F)cc4)CC3)c21`, the activity change, negative = inhibition was -21.4% (inactive). `Cc1ccc2c(=O)c(C(=O)c3ccc(F)cc3)cn(CC(=O)NC3CCCCC3)c2n1`: the activity change, negative = inhibition was -15.9% (inactive). Under `COc1ccc(Br)cc1C1CC(=O)Nc2c1c(C)nn2-c1nc(C)cc(C)n1` (centres undefined) stands -2.53% (inactive); under `Cc1ccc2nc(CN3CCN(S(=O)(=O)c4ccc(C)c(C)c4)CC3)oc2c1`, -6.53% (inactive); under `CCN(CC)CCNC(=O)c1cc2c(=O)oc3ccc(C)cc3c2s1`, -8.55% (inactive).
